Percent Effect data for 40 compounds are collected here from ChEMBL document CHEMBL3988442, “University of Dundee, Small-Polar-MMV Screening Library” (2021).

The first test has as its target T1, Tyrosyl-tRNA synthetase, putative (Trypanosoma cruzi (strain CL Brener)) (UniProt Q4DSP6).
T1 sequence (whole entry): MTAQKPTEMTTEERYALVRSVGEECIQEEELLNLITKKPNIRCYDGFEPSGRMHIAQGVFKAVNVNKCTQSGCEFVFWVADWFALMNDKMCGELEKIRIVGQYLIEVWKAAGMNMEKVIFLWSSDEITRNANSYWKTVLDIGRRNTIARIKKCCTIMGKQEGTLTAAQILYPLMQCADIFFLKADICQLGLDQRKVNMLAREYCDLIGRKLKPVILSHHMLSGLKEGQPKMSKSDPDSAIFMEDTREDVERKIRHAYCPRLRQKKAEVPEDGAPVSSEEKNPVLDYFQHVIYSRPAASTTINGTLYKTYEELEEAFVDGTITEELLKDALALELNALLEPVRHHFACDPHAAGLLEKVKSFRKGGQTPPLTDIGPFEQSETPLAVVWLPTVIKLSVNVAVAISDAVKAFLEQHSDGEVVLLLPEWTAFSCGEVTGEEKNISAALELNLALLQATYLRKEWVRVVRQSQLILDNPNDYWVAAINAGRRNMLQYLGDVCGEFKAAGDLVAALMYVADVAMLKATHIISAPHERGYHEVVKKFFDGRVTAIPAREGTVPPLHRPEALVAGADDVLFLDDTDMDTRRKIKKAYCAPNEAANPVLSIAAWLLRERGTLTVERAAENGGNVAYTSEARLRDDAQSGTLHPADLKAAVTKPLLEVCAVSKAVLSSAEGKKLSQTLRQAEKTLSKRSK
Briefly: Trypanosoma cruzi tyrosyl tRNA synthetase (TcYRS) SOP. The note with it: 30 µM. The format is functional. Also noted: scale not given: direction of the effect not stated beside the values.
`c1cnn(Cc2nnc(C3CCN(C4CCOCC4)CC3)n2C2CC2)c1`: the Percent Effect stood at 16.1%.
Turning to `CCOc1ccccc1C(CC(=O)Nc1ccc(C)cn1)NC(C)=O` (stereo not given), the Percent Effect came to 17.1%.
Same read-out and setting: under `Cc1nc(C)n(CC2CN(Cc3cccnc3)CCO2)n1` (stereo not given) stands 23.5%; under `CCOc1ccc(C#N)cc1NCC(=O)Nc1cc(F)ccc1F`, 24.1%; under `COCC1CN(C(=O)C2=CCCCC2)Cc2cnn(CC3CC3)c21` (stereo not given), 16.7%.
On the same count and under the same terms, under `O=S1(=O)COCCN1Cc1cccc(Cl)c1` stands 12.2%.
Still for that read-out and setting: under `COCCN(Cc1nc2c(cnn2C)c(=O)[nH]1)Cc1ccco1` stands 18.5%.
For the compound `O=C(c1ccc(F)cc1)N1CCN2C[C@H](OCc3ccccn3)C[C@H]2C1`, the Percent Effect turned out to be 12.8%.
On the same count and under the same terms, under `CCO[C@@H]1CCN(C(=O)c2ccc[nH]2)[C@@H]1Cc1cnn(C)c1` stands 3.85%; under `O=C1C[C@H]2[C@@H](CCN2C(=O)c2ccccc2)N1CCN1CCOCC1`, -1.24%.
For `CC(NC(=O)NCCCn1cccn1)c1ccc2c(c1)NC(=O)CO2` (stereo not given), the Percent Effect amounted to 29.1%.
On the same count and under the same terms, under `CCc1nc(C(=O)N2CCCC2)nn1-c1ccccc1Cl` stands 18.5%.
The same measure, in the same setting: with `CN(CCOc1cccc(CNC(=O)C2CC2)c1)C1CCOCC1` the figure was 2.44%; with `CC(C)C1CN(C(=O)c2ccc(N3CCCC3)nc2)CCS1` (stereo not given), 6.17%.
The same measure, in the same setting: with `O=C(CCn1ccccc1=O)Nc1ccc(F)c(Cl)c1` the figure was 6.17%; with `CCS(=O)(=O)c1ccccc1N1CCC(NC(=O)NC2CCCC2)CC1`, 13.4%.
Consider `O=C(NS(=O)(=O)c1cc(Cl)sc1Cl)c1cccc2c1OCCO2`, for which the Percent Effect is -42.5%.
On the same count and under the same terms, with `CN(C)C(=O)CNC(=O)c1ccc(Cl)cc1F` the figure was -28.6%.
On the same count and under the same terms, with `COc1cccc(N2CCN(CCC(=O)NC3CCCC3)CC2)c1` the figure was 13%.
`c1csc(CN2Cc3nccn3CC(Cn3cncn3)C2)n1` (stereo not given): the Percent Effect turned out to be 13.6%.
For the compound `Cc1cc2nc(SCC(=O)N3CCCC3)n(-c3ccccc3)c(=O)c2[nH]1`, the Percent Effect is 2.6%.
On the same count and under the same terms, with `Cc1ccc(CN2CCCC3(CCN(S(C)(=O)=O)C3)C2)o1` (stereo not given) the figure was 14.1%; with `CC(NC(=O)NCC1(N2CCCCC2)CCCCC1)c1nncn1C` (stereo not given), 18.5%; with `CCOc1ncccc1C(=O)N(C)Cc1ncc(C)c(OC)c1C`, 18.8%.
On to `Cc1cc(C[C@@H]2COC[C@H]2NCc2ccc(Br)s2)on1`, for which the Percent Effect was -3.9%.
Still for that read-out and setting: with `CC(C)N1CCC(Cc2cncc(-c3ccccc3C(=O)O)n2)CC1` the figure was 8.97%; with `Cc1ccc2oc(CNC(C)c3nnc4n3CCCC4)cc2c1` (stereo not given), 15.8%.
Still for that read-out and setting: with `CC(=O)N1CCN(C(=O)NCc2csc(Br)c2)CC1` the figure was 1.22%.
Same read-out and setting: with `CCc1noc(C(C)N2CCN(Cc3nc(C)c(C)o3)CC2)n1` (stereo not given) the figure was -7.32%; with `CC(C)c1csc(C2CCCN(C(=O)c3ncccn3)C2)n1` (stereo not given), -3.7%.
On to `CC(C)(C)N1CC(C(=O)N2CCN(CCn3cccc3)CC2)CC1=O` (stereo not given), for which the Percent Effect is 8.64%.
The same measure, in the same setting: under `CC(C)c1nc(C2CCCN2CCc2ccncc2)no1` (stereo not given) stands -4.88%; under `CC(=O)NCc1ccc(C(=O)N2CCCC2c2cnn(C)c2)o1` (stereo not given), -1.24%.
Regarding `CC(C)NC(=O)c1n[nH]c(-n2cnnc2)n1`, the Percent Effect came out at 10.3%.
The same measure, in the same setting: with `Cc1cc(C)n(CC2CN(Cc3nc(-c4ccoc4)no3)CCO2)n1` (stereo not given) the figure was 18.5%; with `Cc1nn(C)c(N2CCOCC2)c1CNCc1ccc(Cl)s1`, 25.9%.
Still for that read-out and setting: under `CC(=O)N1CCCN(c2nccc(-c3cn(C)nc3C)n2)CC1` stands 8.64%.
On to `Cc1scc(C(=O)N2CCC3(CCCN(C)C3=O)C2)c1-c1ccccc1` (stereo not given), for which the Percent Effect worked out at 9.76%.
In the case of `Cc1cccc2[nH]c(C3CCN(C(=O)c4ccnn4C)CC3)nc12`, the Percent Effect was 13.6%.
`Cc1cccc(CN2CCc3c(nc(N4CCCCC4C)[nH]c3=O)C2)n1` (stereo not given): the Percent Effect was 9.09%.

In the next test the target is Chromo domain-containing protein 1 (Saccharomyces cerevisiae (strain ATCC 204508 / S288c) (Baker's yeast)) (UniProt P32657). The test is described as follows: ScCHD-1 Enzyme Inhibition Assay. The format is functional. Also noted: scale not given: in the data most compounds retested in dose-response had high values. The note with it: 30 µM.
Chromo domain-containing protein 1 (Saccharomyces cerevisiae (strain ATCC 204508 / S288c) (Baker's yeast)), sequence (P32657 whole entry, the tested form may be a part): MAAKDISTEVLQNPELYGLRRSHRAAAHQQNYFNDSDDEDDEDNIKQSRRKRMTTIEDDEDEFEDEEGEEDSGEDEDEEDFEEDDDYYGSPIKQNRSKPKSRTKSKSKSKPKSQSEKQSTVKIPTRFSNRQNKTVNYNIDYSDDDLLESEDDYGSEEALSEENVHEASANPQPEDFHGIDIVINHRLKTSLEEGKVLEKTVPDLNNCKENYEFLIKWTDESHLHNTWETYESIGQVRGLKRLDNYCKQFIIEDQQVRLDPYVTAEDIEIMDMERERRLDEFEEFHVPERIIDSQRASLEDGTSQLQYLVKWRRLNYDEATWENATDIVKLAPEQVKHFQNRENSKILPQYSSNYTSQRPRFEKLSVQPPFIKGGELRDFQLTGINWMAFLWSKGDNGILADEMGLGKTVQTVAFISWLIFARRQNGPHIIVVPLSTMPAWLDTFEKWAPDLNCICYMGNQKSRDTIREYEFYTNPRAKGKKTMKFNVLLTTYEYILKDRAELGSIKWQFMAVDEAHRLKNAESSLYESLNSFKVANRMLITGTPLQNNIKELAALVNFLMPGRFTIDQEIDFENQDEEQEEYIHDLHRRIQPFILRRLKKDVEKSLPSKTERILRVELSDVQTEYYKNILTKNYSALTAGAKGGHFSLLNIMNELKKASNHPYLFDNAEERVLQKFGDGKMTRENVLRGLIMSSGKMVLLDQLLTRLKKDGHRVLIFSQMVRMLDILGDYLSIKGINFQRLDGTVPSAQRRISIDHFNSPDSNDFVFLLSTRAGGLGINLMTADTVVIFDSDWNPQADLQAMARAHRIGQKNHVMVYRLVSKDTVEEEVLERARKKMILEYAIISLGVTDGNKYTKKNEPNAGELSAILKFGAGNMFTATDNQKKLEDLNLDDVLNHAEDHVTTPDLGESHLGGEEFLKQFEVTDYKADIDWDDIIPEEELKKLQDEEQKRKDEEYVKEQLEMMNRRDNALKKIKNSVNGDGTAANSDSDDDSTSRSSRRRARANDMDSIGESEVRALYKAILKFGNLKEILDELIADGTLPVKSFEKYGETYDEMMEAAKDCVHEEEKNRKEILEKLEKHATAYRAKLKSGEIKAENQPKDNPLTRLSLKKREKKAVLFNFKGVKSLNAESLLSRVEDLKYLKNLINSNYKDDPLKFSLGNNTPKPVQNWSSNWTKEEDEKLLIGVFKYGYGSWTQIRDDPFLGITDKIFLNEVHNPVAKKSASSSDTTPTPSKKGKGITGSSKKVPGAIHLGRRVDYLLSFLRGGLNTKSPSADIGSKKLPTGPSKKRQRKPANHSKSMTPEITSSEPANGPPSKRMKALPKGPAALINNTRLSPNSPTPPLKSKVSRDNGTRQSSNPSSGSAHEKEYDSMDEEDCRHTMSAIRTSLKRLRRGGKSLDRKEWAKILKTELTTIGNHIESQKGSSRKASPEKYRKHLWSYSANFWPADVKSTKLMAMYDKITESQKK
`c1cnn(Cc2nnc(C3CCN(C4CCOCC4)CC3)n2C2CC2)c1`: the Percent Effect was determined as 103%.
The same measure, in the same setting: with `CCOc1ccccc1C(CC(=O)Nc1ccc(C)cn1)NC(C)=O` (stereo not given) the figure was -15.3%; with `Cc1nc(C)n(CC2CN(Cc3cccnc3)CCO2)n1` (stereo not given), -5.32%; with `CCOc1ccc(C#N)cc1NCC(=O)Nc1cc(F)ccc1F`, 18.3%.
Consider `COCC1CN(C(=O)C2=CCCCC2)Cc2cnn(CC3CC3)c21` (stereo not given), for which the Percent Effect is -9.46%.
Same read-out and setting: under `O=S1(=O)COCCN1Cc1cccc(Cl)c1` stands -2.28%.
For the compound `COCCN(Cc1nc2c(cnn2C)c(=O)[nH]1)Cc1ccco1`, the Percent Effect was -4.09%.
The same measure, in the same setting: under `O=C(c1ccc(F)cc1)N1CCN2C[C@H](OCc3ccccn3)C[C@H]2C1` stands 1.66%; under `CCO[C@@H]1CCN(C(=O)c2ccc[nH]2)[C@@H]1Cc1cnn(C)c1`, -2.5%.
On the same count and under the same terms, under `O=C1C[C@H]2[C@@H](CCN2C(=O)c2ccccc2)N1CCN1CCOCC1` stands -3.6%; under `CC(NC(=O)NCCCn1cccn1)c1ccc2c(c1)NC(=O)CO2` (stereo not given), -10.1%; under `CCc1nc(C(=O)N2CCCC2)nn1-c1ccccc1Cl`, -7.11%.
Still for that read-out and setting: under `CN(CCOc1cccc(CNC(=O)C2CC2)c1)C1CCOCC1` stands 0.329%; under `CC(C)C1CN(C(=O)c2ccc(N3CCCC3)nc2)CCS1` (stereo not given), -1.7%; under `O=C(CCn1ccccc1=O)Nc1ccc(F)c(Cl)c1`, -7.68%.
Consider `CCS(=O)(=O)c1ccccc1N1CCC(NC(=O)NC2CCCC2)CC1`, for which the Percent Effect is -1.94%.
On the same count and under the same terms, with `O=C(NS(=O)(=O)c1cc(Cl)sc1Cl)c1cccc2c1OCCO2` the figure was -4.53%; with `CN(C)C(=O)CNC(=O)c1ccc(Cl)cc1F`, -15.3%.
The same measure, in the same setting: with `COc1cccc(N2CCN(CCC(=O)NC3CCCC3)CC2)c1` the figure was -4.62%; with `c1csc(CN2Cc3nccn3CC(Cn3cncn3)C2)n1` (stereo not given), -0.0341%.
Turning to `Cc1cc2nc(SCC(=O)N3CCCC3)n(-c3ccccc3)c(=O)c2[nH]1`, the Percent Effect is -5.49%.
On the same count and under the same terms, under `Cc1ccc(CN2CCCC3(CCN(S(C)(=O)=O)C3)C2)o1` (stereo not given) stands -3.22%; under `CC(NC(=O)NCC1(N2CCCCC2)CCCCC1)c1nncn1C` (stereo not given), -6%.
In the case of `CCOc1ncccc1C(=O)N(C)Cc1ncc(C)c(OC)c1C`, the Percent Effect was -14.4%.
Same read-out and setting: under `Cc1cc(C[C@@H]2COC[C@H]2NCc2ccc(Br)s2)on1` stands -6.34%; under `CC(C)N1CCC(Cc2cncc(-c3ccccc3C(=O)O)n2)CC1`, -3.75%.
Same read-out and setting: with `Cc1ccc2oc(CNC(C)c3nnc4n3CCCC4)cc2c1` (stereo not given) the figure was 1.91%.
Still for that read-out and setting: under `CC(=O)N1CCN(C(=O)NCc2csc(Br)c2)CC1` stands -0.334%.
On to `CCc1noc(C(C)N2CCN(Cc3nc(C)c(C)o3)CC2)n1` (stereo not given), for which the Percent Effect amounted to 2.3%.
Consider `CC(C)c1csc(C2CCCN(C(=O)c3ncccn3)C2)n1` (stereo not given), for which the Percent Effect was -2.9%.
Same read-out and setting: under `CC(C)(C)N1CC(C(=O)N2CCN(CCn3cccc3)CC2)CC1=O` (stereo not given) stands -4.28%; under `CC(C)c1nc(C2CCCN2CCc2ccncc2)no1` (stereo not given), -0.507%; under `CC(=O)NCc1ccc(C(=O)N2CCCC2c2cnn(C)c2)o1` (stereo not given), 2.06%.
On the same count and under the same terms, under `CC(C)NC(=O)c1n[nH]c(-n2cnnc2)n1` stands -8.26%; under `Cc1cc(C)n(CC2CN(Cc3nc(-c4ccoc4)no3)CCO2)n1` (stereo not given), -11.6%.
Same read-out and setting: under `Cc1nn(C)c(N2CCOCC2)c1CNCc1ccc(Cl)s1` stands -8.79%; under `CC(=O)N1CCCN(c2nccc(-c3cn(C)nc3C)n2)CC1`, -7.43%; under `Cc1scc(C(=O)N2CCC3(CCCN(C)C3=O)C2)c1-c1ccccc1` (stereo not given), -4.36%.
Consider `Cc1cccc2[nH]c(C3CCN(C(=O)c4ccnn4C)CC3)nc12`, for which the Percent Effect was -3.54%.
With `Cc1cccc(CN2CCc3c(nc(N4CCCCC4C)[nH]c3=O)C2)n1` (stereo not given), the Percent Effect amounted to 2.2%.
